PubChem BioAssay (NCATS)
Inconclusive results are not listed. A call without a number means that no potency is given here. Calls of active or inactive are those of the source. Calls follow the shape of the dose curve; as a rule, active = well fitted inhibition curve with a large enough effect; inconclusive = small, poorly fitted or top-dose-only effect; inactive = no such curve, though single readings can be large or run the other way.

How the values were obtained:
[1] = qHTS assay for measurement of the activity of small molecule inhibitors on Zika virus induced Caspase-3 activity in human iPSC derived neural progenitor cells (hNPCs) (AID 1224857); also: nearly all actives have a fitted effect of over 65% in size
In short: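 hNPCs seeded 350 cells/well, cultured 16–20 h; compounds added 1 h before ZIKV (2 FFU/cell), 37 C 6 h. Caspase-Glo 3/7 luminescence after 30 min RT; % inhibition from induction scaled to uninfected (0%) and infected (100%) wells.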

[2] = qHTS assay for measurement of the activity of small molecule inhibitors on Zika virus induced Caspase-3 activity in human astrocytoma cells (AID 1224859)
In short: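 Luminescence read-out (Caspase-Glo 3/7, 30 min RT) of caspase activity in SNB-19 cells infected 6 h with ZIKV, 2 FFU/cell, after 1 h compound pretreatment; % inhibition from induction normalised to uninfected (0%) and infected (100%) wells.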

Row | Compound | Potency [1] | outcome [2]
1 | CC(C)NP(=O)(NC(C)C)OP(=O)(NC(C)C)NC(C)C | inactive | inactive
2 | CCCN(CCC)CCc1ccc(O)c(O)c1 | inactive | inactive
3 | NCCCP(=O)(O)O | inactive | inactive
4 | NNC(=O)c1ccc(O)cc1 | inactive | inactive
5 | COc1ccc2c(c1)C13CCCCC1C(C2)N(C)CC3 (configuration not stated) | inactive | inactive
6 | CNc1ccc2oc(C[C@H]3O[C@@]4(CC[C@H]3C)O[C@H]([C@H](C)C(=O)c3ccc[nH]3)[C@H](C)C[C@H]4C)nc2c1C(=O)O | inactive | inactive
7 | CCCCCCCCCCCCCC(=O)O[C@@H]1[C@@H](C)[C@@]2(O)[C@@H](C=C(CO)C[C@@]3(O)C(=O)C(C)=C[C@@H]23)C2C(C)(C)[C@@]21OC(C)=O (some centres not stated) | inactive | inactive
8 | O=[N+]([O-])c1ccc2nc(N3CCNCC3)ccc2c1 | inactive | inactive
9 | Ic1ccccc1CNC1C2CCN(CC2)C1C(c1ccccc1)c1ccccc1 (configuration not stated) | inactive | inactive
10 | CN1CCC(c2c[nH]c3ccc(O)cc23)CC1 | inactive | inactive
11 | c1ccc2cc(CC3=NCCN3)ccc2c1 | inactive | inactive
12 | Clc1ccc(N2CC3CCC(C2)N3)nn1 | inactive | inactive
13 | Clc1cc(I)cc(Cl)c1NC1=NCCN1 | inactive | inactive
14 | CCCN(CCC)C1CCc2cccc(O)c2C1 (configuration not stated) | inactive | inactive
15 | CCCn1c(=O)c2[nH]c(C3CCCC3)nc2n(CCCOC(=O)c2ccc(S(=O)(=O)F)cc2)c1=O | inactive | inactive
16 | O=C1CC[C@@]2(O)C3Cc4ccc(O)c5c4C2(CCN3CC2CC2)[C@H]1O5 (some centres not stated) | inactive | inactive
